Activity calls are given as the source filed them.
Assays:
[1] = test system: PRMT1 (protein arginine N-methyltransferase 1); assay: small molecules binding arginine methyltransferase PRMT1 – biochemical, small-molecule microarray, 635 nm fluorescence, primary screen (AID 1088); conditions: higher = more signal;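 note: binding of Prmt1 protein to compounds spotted on small-molecule microarray slides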
[2] = growth effects on S. cerevisiae YJM789 – YJM789 clinical isolate, OD600, 24 h, basal, primary screen (AID 1089); conditions: higher = more signal, called active from +8 up or from −8 down;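 note: growth of clinical yeast isolate S. cerevisiae YJM 789 seeded 1000 cells per well; test concentration not given here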
[3] = S. pombe growth modifiers, basal conditions – strain 972, OD600, 24 h, no modulator, primary screen (AID 1090);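 note: basal condition with compound alone and no growth modifier present; test concentration not given here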; conditions: S. pombe 972 growth, higher = more signal, called active from +8 up or from −8 down
[4] = budding yeast growth modifiers under rapamycin – strain BY4716, OD600, 96 h, primary screen (AID 1091); note: test concentration not given here; conditions: S. cerevisiae BY4716 + rapamycin, higher = more signal, called active from +8 up or from −8 down
[5] = target: Torsin-1A-interacting protein 2 (Homo sapiens) (UniProt Q8NFQ8); assay: small molecules binding lysate-expressed LULL1 – cell lysate, human LULL1 lysate, 635/667 nm fluorescence, primary screen (AID 1092); conditions: small-molecule microarray, hLULL1 lysate binding, 635 nm fluorescence; higher = more signal;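 note: probe is lysate of COS7 cells overexpressing human LULL1; score merges per-feature 667 nm fluorescence with signal-to-noise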
[6] = optical density change of DRC41 E. coli – strain DRC41, OD650, 24 h, E. coli filamentation project, primary screen (AID 1093);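 note: MC1000 strain lacking acrAB efflux and sulA so SOS filamentation is blocked; test concentration not given here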; conditions: E. coli DRC41 growth, higher = more signal, called active from +8 up or from −8 down
[7] = probe aLefty2 binding to arrayed compounds – biochemical, biotinylated probe, 635/667 nm fluorescence, primary screen (AID 1094); conditions: small-molecule microarray, higher = more signal;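 note: score merges spot fluorescence near 667 nm with spot signal-to-noise ratio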
[8] = test system: Noggin (protein binding on small-molecule microarray); assay: small molecules binding Noggin protein – biochemical, 635/667 nm fluorescence, primary screen (AID 1095); conditions: 635 nm fluorescence, higher = more signal;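 note: score merges 667 nm feature fluorescence with signal to noise over triplicate slides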
[9] = target: Neurogenic locus notch homolog protein 3 (Homo sapiens) (UniProt Q9UM47); assay: small molecules binding NOTCH3 protein – biochemical, 635/667 nm fluorescence, primary screen (AID 1096); conditions: small-molecule microarray, 635 nm fluorescence, higher = more signal
[10] = probe aEGFR binding to arrayed compounds – biochemical, biotinylated probe, 635/667 nm fluorescence, primary screen (AID 1097); conditions: small-molecule microarray, higher = more signal;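 note: probe is a biotinylated anti-EGFR antibody binding compounds printed on slides; score combines fluorescence near 667 nm and signal to noise of each spot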
[11] = test system: Plasmodium falciparum Sir2 (PF13_0152, Sir2A); assay: Plasmodium falciparum Sir2A binding compounds – biochemical, small-molecule microarray, 635 nm fluorescence, primary screen (AID 1098); conditions: fluorescence 635 nm, higher = more signal;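 note: score merges spot fluorescence intensity with its signal-to-noise ratio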
[12] = probe aDKK1 binding to arrayed compounds – biochemical, biotinylated probe, 635/667 nm fluorescence, primary screen (AID 1099); conditions: small-molecule microarray, higher = more signal;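 note: score merges 667nm spot fluorescence with signal to noise across triplicate slides; reference of the scale not given here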
[13] = probe aCHRDL2 binding to arrayed compounds – biochemical, biotinylated probe, 635/667 nm fluorescence, primary screen (AID 1100); conditions: small-molecule microarray, higher = more signal
[14] = change in splice reporter luminescence, either direction, cell-based, HEK293, spliceosome inhibition project, primary screen (AID 1101); conditions: HEK293 splicing luciferase reporter, 24 h, higher = more signal, called active from +8 up or from −8 down;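 note: HEK293 cells carrying a splicing-competent luciferase reporter gene; test concentration not given here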
[15] = target: Fibroblast growth factor 10 (Homo sapiens) (UniProt O15520); assay: compounds binding fibroblast growth factor 10 – biochemical, small-molecule microarray, 635 nm fluorescence, primary screen (AID 1102); conditions: FGF10 binding, fluorescence 635 nm, higher = more signal
[16] = test system: glycogen synthase kinase-3 (GSK3A per assay name; protocol says GSK3B); assay: compounds binding glycogen synthase kinase-3 – biochemical, small-molecule microarray, 635 nm fluorescence, GSK3A, primary screen (AID 1103); conditions: fluorescence 635 nm, higher = more signal; note: the record names both GSK3A and GSK3B
[17] = target: Epidermal growth factor receptor (Homo sapiens) (UniProt P00533); assay: compounds binding epidermal growth factor receptor – biochemical, small-molecule microarray, 635 nm fluorescence, primary screen (AID 1104); conditions: EGFR binding, higher = more signal;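 note: score merges 667 nm emission intensity with spot signal to noise over triplicate slides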
[18] = target: Follistatin-related protein 3 (Homo sapiens) (UniProt O95633); assay: compounds binding follistatin-related protein 3 – biochemical, small-molecule microarray, 635 nm fluorescence, primary screen (AID 1105); conditions: FSTL3 binding, higher = more signal;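 note: score merges emission near 667 nm and signal to noise per printed spot across three slides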
[19] = target: Dickkopf-related protein 1 (Homo sapiens) (UniProt O94907); assay: small molecules binding DKK1 protein – biochemical, small-molecule microarray, 635 nm fluorescence scan, primary screen (AID 1106); conditions: higher = more signal;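 note: score merges emission near 667 nm with signal to noise over three replicate slides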
[20] = test system: Inhibin beta A chain (activin A); assay: small molecules binding activin A – biochemical, small-molecule microarray, 635 nm fluorescence scan, primary screen (AID 1107); conditions: INHBA, higher = more signal;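 note: mouse activin A protein probed at 4.33 µg/mL on printed slides; score merges bound-protein fluorescence near 667 nm with spot signal-to-noise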

Sequence of Dickkopf-related protein 1 (Homo sapiens) (O94907 whole entry, looked up): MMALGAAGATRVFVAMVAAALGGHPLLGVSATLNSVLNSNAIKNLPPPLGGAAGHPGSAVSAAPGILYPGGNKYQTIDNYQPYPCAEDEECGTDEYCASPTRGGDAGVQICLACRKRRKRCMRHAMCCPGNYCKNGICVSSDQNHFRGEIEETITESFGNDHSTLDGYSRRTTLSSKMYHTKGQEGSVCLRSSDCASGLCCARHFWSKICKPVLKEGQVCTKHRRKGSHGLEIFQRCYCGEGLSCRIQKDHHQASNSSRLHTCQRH
Sequence of Follistatin-related protein 3 (Homo sapiens) (O95633 whole entry, looked up): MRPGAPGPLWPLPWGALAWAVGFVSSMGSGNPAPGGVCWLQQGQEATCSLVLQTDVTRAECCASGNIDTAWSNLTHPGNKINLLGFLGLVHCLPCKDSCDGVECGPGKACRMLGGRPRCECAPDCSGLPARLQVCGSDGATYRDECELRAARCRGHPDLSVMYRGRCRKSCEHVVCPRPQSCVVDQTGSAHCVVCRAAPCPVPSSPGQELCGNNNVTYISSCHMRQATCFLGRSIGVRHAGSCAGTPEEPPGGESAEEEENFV
Sequence of Torsin-1A-interacting protein 2 (Homo sapiens) (Q8NFQ8 whole entry, looked up): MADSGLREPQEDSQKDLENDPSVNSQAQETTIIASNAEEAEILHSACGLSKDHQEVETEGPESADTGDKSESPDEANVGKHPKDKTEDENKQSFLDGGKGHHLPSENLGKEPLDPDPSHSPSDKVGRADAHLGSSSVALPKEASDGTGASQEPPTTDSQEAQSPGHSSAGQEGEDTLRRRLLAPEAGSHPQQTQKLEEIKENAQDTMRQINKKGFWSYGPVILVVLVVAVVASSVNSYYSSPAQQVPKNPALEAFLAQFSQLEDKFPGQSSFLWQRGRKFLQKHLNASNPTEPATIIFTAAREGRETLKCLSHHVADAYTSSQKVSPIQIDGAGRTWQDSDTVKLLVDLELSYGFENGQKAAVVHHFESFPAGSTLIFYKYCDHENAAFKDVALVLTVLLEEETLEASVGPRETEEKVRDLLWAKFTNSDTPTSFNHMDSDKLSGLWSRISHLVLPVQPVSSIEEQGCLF
Sequence of Epidermal growth factor receptor (Homo sapiens) (P00533 whole entry, looked up): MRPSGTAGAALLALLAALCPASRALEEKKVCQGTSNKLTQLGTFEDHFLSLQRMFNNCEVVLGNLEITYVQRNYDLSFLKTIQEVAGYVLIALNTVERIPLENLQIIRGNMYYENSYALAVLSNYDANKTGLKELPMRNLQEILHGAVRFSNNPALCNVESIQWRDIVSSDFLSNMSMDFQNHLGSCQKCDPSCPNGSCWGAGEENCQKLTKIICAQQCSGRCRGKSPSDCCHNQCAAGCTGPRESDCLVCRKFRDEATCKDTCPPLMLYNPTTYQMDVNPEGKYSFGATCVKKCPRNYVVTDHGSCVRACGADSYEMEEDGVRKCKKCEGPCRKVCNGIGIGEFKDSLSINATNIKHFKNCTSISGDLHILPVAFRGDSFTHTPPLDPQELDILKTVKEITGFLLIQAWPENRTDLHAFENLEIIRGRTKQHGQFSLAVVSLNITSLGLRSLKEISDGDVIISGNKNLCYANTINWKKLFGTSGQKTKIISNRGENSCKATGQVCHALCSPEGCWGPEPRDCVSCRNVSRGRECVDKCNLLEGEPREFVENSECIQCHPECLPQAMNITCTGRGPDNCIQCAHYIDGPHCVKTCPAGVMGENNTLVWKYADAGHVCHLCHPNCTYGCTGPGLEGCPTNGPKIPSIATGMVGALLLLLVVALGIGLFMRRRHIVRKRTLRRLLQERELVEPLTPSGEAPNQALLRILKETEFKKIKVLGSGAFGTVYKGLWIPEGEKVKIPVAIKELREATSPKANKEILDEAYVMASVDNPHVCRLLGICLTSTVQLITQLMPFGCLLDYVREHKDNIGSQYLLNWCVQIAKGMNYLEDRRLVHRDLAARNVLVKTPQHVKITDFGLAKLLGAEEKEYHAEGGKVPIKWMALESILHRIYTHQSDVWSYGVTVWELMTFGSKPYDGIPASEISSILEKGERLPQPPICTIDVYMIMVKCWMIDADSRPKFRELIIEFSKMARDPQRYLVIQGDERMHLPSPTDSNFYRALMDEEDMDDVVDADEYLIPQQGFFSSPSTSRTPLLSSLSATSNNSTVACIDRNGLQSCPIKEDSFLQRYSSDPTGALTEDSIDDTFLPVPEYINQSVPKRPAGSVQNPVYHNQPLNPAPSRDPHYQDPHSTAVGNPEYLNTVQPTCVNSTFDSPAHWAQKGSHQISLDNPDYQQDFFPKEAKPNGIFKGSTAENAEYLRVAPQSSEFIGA
Sequence of Fibroblast growth factor 10 (Homo sapiens) (O15520 whole entry, looked up): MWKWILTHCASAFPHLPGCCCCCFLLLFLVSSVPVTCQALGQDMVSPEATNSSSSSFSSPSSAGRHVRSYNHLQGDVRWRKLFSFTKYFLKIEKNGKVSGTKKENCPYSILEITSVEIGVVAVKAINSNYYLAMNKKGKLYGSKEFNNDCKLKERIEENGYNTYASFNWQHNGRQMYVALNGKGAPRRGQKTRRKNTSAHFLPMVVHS
Sequence of Neurogenic locus notch homolog protein 3 (Homo sapiens) (Q9UM47 whole entry, looked up): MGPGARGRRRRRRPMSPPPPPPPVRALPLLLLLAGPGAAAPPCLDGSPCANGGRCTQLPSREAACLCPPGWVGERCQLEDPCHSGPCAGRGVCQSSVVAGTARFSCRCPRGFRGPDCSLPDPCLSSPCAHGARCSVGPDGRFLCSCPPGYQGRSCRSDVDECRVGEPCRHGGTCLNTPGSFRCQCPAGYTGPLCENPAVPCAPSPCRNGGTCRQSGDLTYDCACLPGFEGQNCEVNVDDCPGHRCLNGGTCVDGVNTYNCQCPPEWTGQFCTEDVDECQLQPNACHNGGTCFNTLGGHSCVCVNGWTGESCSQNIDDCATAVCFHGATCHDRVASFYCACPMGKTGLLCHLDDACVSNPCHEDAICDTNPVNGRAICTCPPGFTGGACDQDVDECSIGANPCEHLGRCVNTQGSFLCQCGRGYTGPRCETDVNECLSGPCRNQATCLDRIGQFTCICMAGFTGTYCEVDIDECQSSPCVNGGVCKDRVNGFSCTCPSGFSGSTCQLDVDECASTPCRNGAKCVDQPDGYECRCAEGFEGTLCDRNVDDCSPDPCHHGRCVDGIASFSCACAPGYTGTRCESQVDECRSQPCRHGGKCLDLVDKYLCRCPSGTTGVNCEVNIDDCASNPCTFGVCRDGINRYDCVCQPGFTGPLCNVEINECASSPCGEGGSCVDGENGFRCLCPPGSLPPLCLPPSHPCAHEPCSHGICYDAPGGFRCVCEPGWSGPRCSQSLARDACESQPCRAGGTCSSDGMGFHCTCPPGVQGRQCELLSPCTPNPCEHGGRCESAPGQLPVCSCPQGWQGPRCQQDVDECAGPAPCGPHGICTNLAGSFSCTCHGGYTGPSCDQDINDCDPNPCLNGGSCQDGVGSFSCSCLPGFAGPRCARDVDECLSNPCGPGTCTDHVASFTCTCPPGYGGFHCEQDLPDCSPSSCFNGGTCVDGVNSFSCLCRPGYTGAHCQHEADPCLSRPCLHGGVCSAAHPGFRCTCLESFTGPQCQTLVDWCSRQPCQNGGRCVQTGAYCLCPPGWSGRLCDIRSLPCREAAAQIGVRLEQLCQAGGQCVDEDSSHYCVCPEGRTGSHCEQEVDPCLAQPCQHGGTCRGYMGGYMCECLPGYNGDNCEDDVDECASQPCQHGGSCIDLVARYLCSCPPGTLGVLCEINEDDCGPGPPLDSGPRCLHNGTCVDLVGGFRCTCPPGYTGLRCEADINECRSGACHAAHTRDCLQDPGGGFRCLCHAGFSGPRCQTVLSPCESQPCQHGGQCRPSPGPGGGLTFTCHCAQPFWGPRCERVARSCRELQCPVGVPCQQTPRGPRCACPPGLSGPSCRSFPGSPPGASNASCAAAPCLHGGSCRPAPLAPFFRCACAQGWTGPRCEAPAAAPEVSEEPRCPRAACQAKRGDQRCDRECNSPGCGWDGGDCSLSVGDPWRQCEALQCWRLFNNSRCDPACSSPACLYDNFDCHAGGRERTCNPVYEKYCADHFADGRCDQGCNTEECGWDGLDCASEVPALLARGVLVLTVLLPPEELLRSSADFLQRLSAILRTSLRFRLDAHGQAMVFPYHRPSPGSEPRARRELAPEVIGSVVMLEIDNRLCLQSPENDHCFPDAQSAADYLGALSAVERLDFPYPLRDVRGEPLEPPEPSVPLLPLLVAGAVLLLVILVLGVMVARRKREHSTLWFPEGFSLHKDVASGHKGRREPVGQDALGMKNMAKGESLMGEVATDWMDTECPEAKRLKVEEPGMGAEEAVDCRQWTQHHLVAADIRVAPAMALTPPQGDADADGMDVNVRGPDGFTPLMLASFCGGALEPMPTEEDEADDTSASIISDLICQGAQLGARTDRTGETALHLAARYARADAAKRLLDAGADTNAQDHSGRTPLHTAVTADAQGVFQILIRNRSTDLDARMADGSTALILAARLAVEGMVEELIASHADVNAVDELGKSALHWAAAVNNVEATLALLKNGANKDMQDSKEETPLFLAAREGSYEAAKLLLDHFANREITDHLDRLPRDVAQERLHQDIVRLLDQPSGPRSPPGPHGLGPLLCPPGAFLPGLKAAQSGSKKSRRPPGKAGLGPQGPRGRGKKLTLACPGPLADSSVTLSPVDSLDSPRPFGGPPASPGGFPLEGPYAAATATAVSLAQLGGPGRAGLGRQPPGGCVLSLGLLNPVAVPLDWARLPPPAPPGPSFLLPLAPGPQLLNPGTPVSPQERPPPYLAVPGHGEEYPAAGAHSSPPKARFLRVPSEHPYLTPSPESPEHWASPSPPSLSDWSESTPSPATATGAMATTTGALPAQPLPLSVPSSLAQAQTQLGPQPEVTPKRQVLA

SMILES | composite z-score [1] | z-score [2] | z-score [3] | z-score [4] | composite z-score [5] | z-score [6] | composite z-score [7] | composite z-score [8] | composite z-score [9] | composite z-score [10] | composite z-score [11] | composite z-score [12] | composite z-score [13] | z-score [14] | composite z-score [15] | composite z-score [16] | composite z-score [17] | composite z-score [18] | composite z-score [19] | composite z-score [20]
C=CCNC(=O)[C@H]1[C@@H]2C(=O)O[C@@H](c3ccccc3)[C@@H](c3ccccc3)N2[C@@H](c2ccc(O)cc2)[C@]12C(=O)N(C(=O)OCCOC)c1ccc(C#Cc3ccc(OC)cc3)cc12 | 1.42 | 0.622 (inactive) | 0.074 (inactive) | 1.66 (inactive) | 2.23 | -0.866 (inactive) | -0.0302 | 0.44 | 0.892 | 0.0219 | 1.21 | -0.0387 | 0.478 | -0.294 (inactive) | 0.88 | 1.08 | 0.215 | 0.448 | 0.211 | 0.794
O=C1c2ccccc2[C@@]2(Cc3ccccc3N(CC(F)(F)F)C2=O)[C@H](c2ccc(CO)cc2)N1Cc1ccccc1 | 0.349 | 0.633 (inactive) | -0.269 (inactive) | -1.49 (inactive) | -0.117 | -1.91 (inactive) | -0.147 | 0.666 | -0.242 | -0.177 | -0.33 | -0.449 | -0.419 | -0.719 (inactive) | -0.0636 | 0.387 | -0.171 | 0.766 | 0.309 | 1.32
COC(=O)[C@H](Cc1ccccc1)N1CC(C)(OC)O[C@@H](Cc2ccccc2)[C@H]1/C=C/C1CC1 (stereo not given in full) | 0.38 | 0.0394 (inactive) | -2.37 (inactive) | -0.184 (inactive) | 0.638 | -0.0718 (inactive) | -0.124 | -0.305 | -0.68 | -0.15 | 0.292 | -0.158 | 0.0982 | -0.579 (inactive) | -0.105 | 0.178 | -0.359 | -0.151 | -0.268 | 0.609
COC(=O)[C@@]1(Cc2ccc(OC)cc2)[C@@H]2[C@@H](CC(=O)[C@H]2CC(=O)C(=O)N(C)C)CN1C(=O)c1ccccc1 | 0.707 | -0.0616 (inactive) | 1.61 (inactive) | 3.34 (inactive) | 3.24 | -0.163 (inactive) | 1.11 | -0.458 | 1.01 | 0.766 | 0.625 | 1.64 | 1.49 | -1.53 (inactive) | 1.27 | 1.18 | 0.638 | 1.17 | -0.458 | 0.18
O=C(NC1CC1)[C@@H]1c2ccccc2C(=O)N(C2CCCCC2)[C@H]1c1ccc(CO)cc1 | 0.384 | 0.116 (inactive) | -0.0911 (inactive) | 0.0861 (inactive) | 2.76 | 0.398 (inactive) | 0.322 | -0.923 | 0.25 | 0.595 | 0.891 | 1.84 | 0.989 | -0.496 (inactive) | 0.055 | 0.286 | 0.0989 | 0.208 | 0.139 | -0.24
COCCOC(=O)N1C(=O)[C@@]2(c3cc(C#CCNC(N)=O)ccc31)[C@H](C(=O)Nc1nc3ccccc3s1)[C@H]1C(=O)O[C@H](c3ccccc3)[C@H](c3ccccc3)N1[C@@H]2c1ccc(O)cc1 | 1.47 | 1.45 (inactive) | 1.16 (inactive) | 1.32 (inactive) | 1.35 | -0.264 (inactive) | -0.103 | 0.939 | 0.986 | 0.0654 | 0.576 | 0.406 | 0.774 | 1.05 (inactive) | 0.777 | 1.06 | 0.195 | 0.783 | 0.393 | 0.719
CC(C)c1ccc(NN2C(C(O)C(C)c3ccccc3)C=CC3C(=O)N(c4ccccc4)C(=O)C32)cc1 (stereo not given) | 1.57 | -0.202 (inactive) | 0.0423 (inactive) | 1.21 (inactive) | 3.18 | -1.28 (inactive) | 0.57 | 0.272 | 1.07 | 0.298 | 1.28 | 1.41 | 1.03 | 1.77 (inactive) | 1.09 | 1.28 | 0.308 | 0.838 | 0.18 | -0.804
COc1ccc(C(O)C2C=CC3C(=O)N(c4ccccc4)C(=O)C3N2Nc2ccccc2F)c2ccccc12 (stereo not given) | 1.55 | -0.466 (inactive) | -0.0101 (inactive) | 0.257 (inactive) | 3.33 | -0.0841 (inactive) | 0.582 | 0.117 | 1.05 | 0.697 | 0.85 | 1.59 | 1.4 | -0.038 (inactive) | 1.04 | 1.32 | 0.531 | 1.36 | -0.265 | 1.02
CO[C@H]1O[C@H](CO)[C@@H](OC(=O)Nc2ccccc2)[C@@H]2OC(=O)[C@@H](Cc3ccccc3)C/C=C/C[C@H](Cc3ccccc3)C(=O)O[C@@H]12 | 1.2 | 0.552 (inactive) | -0.0693 (inactive) | 1.04 (inactive) | 1.41 | 0.386 (inactive) | 0.142 | -0.0235 | -0.151 | -0.0697 | 1.46 | -0.172 | -0.0203 | 0.0457 (inactive) | 0.73 | 0.107 | -0.191 | 0.094 | 0.206 | 0.983
COc1cc2c(cc1OC)CN(C(=O)[C@@H]1[C@H]3C(=O)O[C@H](c4ccccc4)[C@H](c4ccccc4)N3[C@H](c3ccc(O)cc3)[C@@]13C(=O)Nc1ccc(C#CC4=CCCCC4)cc13)CC2 | 1.55 | 1.63 (inactive) | -0.921 (inactive) | 1.88 (inactive) | 2.44 | 2.11 (inactive) | -0.0753 | 0.82 | 1.08 | 0.0324 | 1.39 | 0.716 | 0.586 | -0.101 (inactive) | 0.975 | 1.28 | 0.452 | 1.03 | 0.453 | 0.475
